# Legend:
# Assay in all cases: DAPPL (digital affinity profiling via proximity ligation, sequencing); 10 mM Tris-HCl pH 7.5, 50 mM NaCl, 1 mM DTT, 4% glycerol, room temperature, 30 min; GST-TFs on glutathione beads, 16-mer random dsDNA library, 0.1% formaldehyde crosslink after washing; high values mean tight binding
# Settings in all cases: protein: recombinant; tags: N-terminal GST; dsDNA, one strand shown
# GABPA = biological target: T1, GABPA (Homo sapiens, UniProt Q06546 1-454)
# T1 sequence: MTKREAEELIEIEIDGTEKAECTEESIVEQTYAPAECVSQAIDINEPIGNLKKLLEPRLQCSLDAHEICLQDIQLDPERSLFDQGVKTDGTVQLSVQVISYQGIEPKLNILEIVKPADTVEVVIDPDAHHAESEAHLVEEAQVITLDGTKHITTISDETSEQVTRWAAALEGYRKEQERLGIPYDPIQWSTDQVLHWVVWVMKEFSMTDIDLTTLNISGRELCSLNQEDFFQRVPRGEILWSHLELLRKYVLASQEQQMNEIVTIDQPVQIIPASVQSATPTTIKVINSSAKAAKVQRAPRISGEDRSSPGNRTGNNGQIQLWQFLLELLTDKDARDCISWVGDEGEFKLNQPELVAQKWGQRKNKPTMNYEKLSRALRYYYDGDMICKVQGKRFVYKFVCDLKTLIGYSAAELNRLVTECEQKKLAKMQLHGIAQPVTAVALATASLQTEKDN
# How it was run: (§1)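 Binding signal is each hexamer's read frequency for a factor divided by its frequency in the tag-only sample. The factors were GST-fused human transcription factors from yeast, captured on glutathione beads, DNA-barcoded and pooled with that sample. Pools were incubated with 200 nmole of a random double-stranded 16-mer DNA library in Tris/NaCl/DTT/glycerol buffer at room temperature for 30 min, then washed, crosslinked with 0.1% formaldehyde, proximity-ligated with BsaI/T4 ligase (1 h, 37 °C), PCR-amplified and sequenced on an Illumina NextSeq500.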
# ETV5 = ETV5 (Homo sapiens, UniProt P41161 1-510)
# How it was run: as §1
# ELF3 = biological target: T2, ELF3 (Homo sapiens, UniProt P78545 1-371)
# T2 sequence: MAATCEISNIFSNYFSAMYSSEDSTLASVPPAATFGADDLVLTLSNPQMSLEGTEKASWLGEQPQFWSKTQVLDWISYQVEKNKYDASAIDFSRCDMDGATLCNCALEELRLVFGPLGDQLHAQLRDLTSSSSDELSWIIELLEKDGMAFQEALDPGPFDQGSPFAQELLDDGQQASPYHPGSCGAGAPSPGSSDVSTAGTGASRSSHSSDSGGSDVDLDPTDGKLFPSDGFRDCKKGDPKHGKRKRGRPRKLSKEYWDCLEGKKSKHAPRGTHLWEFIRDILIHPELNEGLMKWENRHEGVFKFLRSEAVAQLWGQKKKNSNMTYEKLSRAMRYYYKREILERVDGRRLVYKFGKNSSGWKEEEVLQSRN
# How it was run: as §1
# ETV3 = biological target: T3, ETV3 (Homo sapiens, UniProt P41162-2 1-143)
# T3 sequence: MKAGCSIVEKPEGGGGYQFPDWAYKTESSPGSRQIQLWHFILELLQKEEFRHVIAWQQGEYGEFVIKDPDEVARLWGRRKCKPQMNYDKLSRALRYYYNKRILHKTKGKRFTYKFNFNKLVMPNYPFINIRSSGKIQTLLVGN
# How it was run: as §1
# EHF = biological target: T4, EHF (Homo sapiens, UniProt Q9NZC4 1-300)
# T4 sequence: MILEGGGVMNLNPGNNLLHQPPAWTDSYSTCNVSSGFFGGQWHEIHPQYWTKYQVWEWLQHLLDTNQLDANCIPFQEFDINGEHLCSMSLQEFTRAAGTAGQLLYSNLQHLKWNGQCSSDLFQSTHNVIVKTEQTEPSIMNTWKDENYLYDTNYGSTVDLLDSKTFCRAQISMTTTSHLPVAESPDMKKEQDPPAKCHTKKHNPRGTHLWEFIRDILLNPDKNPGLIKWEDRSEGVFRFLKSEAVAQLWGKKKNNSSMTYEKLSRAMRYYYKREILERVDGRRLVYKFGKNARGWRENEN
# How it was run: as §1
# ELK4 = biological target: T5, ELK4 (Homo sapiens, UniProt P28324-2 1-405)
# T5 sequence: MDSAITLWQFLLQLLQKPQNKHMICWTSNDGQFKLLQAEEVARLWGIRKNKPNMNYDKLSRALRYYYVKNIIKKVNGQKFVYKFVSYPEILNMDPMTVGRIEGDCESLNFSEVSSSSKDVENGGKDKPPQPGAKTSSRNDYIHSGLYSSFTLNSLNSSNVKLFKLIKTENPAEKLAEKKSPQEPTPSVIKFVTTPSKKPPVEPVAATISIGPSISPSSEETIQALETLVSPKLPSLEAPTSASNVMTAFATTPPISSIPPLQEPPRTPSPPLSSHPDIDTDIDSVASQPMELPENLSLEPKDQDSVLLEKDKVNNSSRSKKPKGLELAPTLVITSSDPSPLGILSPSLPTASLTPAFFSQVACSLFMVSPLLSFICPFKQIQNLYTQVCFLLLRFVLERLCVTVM
# How it was run: as §1
# ERG = biological target: T6, ERG (Homo sapiens, UniProt P11308 1-479)
# T6 sequence: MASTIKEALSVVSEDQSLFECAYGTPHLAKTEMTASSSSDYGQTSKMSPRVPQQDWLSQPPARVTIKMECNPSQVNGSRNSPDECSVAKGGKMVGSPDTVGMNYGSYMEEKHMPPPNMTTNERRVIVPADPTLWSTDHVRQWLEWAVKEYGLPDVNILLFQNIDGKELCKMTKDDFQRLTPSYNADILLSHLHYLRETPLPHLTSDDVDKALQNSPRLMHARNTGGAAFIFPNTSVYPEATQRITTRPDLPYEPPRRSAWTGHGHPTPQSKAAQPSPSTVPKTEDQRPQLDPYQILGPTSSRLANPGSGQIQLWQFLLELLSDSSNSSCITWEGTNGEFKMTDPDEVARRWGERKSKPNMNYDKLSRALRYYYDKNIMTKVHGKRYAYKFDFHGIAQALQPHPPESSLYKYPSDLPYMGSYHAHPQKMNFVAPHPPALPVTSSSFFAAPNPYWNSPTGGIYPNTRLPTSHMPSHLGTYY
# How it was run: as §1
# ELF1 = ELF1 (Homo sapiens, UniProt P32519 1-619)
# How it was run: as §1
# SPIB = SPIB (Homo sapiens, UniProt Q01892 1-262)
# How it was run: as §1
# ETV2 = biological target: T7, ETV2 (Homo sapiens, UniProt O00321 1-342)
# T7 sequence: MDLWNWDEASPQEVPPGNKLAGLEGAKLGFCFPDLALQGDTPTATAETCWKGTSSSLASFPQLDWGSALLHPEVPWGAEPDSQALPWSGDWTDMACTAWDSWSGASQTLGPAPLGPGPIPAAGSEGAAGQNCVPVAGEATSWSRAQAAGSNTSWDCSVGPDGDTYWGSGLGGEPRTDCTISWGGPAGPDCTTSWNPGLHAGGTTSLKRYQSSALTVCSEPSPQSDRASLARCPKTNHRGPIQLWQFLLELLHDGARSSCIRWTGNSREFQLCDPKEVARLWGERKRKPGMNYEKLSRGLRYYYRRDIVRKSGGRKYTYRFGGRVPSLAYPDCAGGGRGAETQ
# How it was run: as §1
# ETV1 = ETV1 (Homo sapiens, UniProt P50549 1-477)
# How it was run: as §1
# ERF = biological target: T8, ERF (Homo sapiens, UniProt P50548 1-548)
# T8 sequence: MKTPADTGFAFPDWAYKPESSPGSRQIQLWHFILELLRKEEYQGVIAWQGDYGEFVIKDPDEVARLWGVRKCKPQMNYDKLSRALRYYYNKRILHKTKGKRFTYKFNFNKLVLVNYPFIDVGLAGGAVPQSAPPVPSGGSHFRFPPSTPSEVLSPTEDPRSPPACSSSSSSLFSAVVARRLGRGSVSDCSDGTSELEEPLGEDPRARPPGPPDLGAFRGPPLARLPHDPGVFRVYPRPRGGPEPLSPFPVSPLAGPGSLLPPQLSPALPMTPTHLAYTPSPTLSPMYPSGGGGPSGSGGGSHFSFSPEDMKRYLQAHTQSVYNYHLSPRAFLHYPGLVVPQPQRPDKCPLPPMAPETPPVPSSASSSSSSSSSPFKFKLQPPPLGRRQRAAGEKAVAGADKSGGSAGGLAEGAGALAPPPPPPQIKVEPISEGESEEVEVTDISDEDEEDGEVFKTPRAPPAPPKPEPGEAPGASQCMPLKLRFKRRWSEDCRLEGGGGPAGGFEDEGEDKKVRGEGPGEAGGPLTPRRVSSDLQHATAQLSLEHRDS
# How it was run: as §1
# ETV3L = biological target: T9, ETV3L (Homo sapiens, UniProt Q6ZN32 1-361)
# T9 sequence: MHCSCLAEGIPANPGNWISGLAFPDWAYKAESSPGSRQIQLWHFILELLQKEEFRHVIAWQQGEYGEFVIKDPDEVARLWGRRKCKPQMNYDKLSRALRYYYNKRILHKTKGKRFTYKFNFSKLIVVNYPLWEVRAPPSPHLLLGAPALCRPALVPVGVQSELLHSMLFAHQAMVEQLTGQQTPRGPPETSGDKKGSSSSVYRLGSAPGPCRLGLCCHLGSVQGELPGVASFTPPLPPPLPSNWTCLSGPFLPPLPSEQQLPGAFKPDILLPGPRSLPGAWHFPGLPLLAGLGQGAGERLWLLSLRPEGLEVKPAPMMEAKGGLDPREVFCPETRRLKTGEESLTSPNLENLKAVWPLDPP
# How it was run: as §1
# ELK1 = biological target: T10, ELK1 (Homo sapiens, UniProt P19419 1-428)
# T10 sequence: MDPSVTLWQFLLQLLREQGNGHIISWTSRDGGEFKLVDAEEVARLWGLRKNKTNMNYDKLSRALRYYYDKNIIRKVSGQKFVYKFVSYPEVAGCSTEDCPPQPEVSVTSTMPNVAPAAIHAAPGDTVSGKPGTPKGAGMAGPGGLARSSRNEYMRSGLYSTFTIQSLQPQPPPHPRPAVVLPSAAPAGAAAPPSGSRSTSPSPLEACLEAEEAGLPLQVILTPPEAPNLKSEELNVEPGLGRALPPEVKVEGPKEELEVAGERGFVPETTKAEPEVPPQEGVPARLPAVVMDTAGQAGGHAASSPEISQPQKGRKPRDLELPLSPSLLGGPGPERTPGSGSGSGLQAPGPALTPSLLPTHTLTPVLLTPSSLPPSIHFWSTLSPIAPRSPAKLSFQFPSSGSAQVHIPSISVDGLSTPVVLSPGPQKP
# How it was run: as §1
# ELF4 = ELF4 (Homo sapiens, UniProt Q99607 1-663)
# How it was run: as §1
# ETV7 = biological target: T11, ETV7 (Homo sapiens, UniProt Q9Y603 1-341)
# T11 sequence: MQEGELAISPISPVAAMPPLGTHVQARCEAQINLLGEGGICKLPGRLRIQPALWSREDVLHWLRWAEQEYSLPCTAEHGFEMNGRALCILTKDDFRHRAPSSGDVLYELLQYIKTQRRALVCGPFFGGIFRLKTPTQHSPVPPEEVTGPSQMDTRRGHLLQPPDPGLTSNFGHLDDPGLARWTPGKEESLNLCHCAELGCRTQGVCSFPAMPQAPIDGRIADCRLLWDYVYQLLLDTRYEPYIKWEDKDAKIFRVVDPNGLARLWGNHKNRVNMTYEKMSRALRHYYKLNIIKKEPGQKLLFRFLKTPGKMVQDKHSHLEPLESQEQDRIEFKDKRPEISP
# How it was run: as §1
# ETV5, sequence (P41161 whole entry): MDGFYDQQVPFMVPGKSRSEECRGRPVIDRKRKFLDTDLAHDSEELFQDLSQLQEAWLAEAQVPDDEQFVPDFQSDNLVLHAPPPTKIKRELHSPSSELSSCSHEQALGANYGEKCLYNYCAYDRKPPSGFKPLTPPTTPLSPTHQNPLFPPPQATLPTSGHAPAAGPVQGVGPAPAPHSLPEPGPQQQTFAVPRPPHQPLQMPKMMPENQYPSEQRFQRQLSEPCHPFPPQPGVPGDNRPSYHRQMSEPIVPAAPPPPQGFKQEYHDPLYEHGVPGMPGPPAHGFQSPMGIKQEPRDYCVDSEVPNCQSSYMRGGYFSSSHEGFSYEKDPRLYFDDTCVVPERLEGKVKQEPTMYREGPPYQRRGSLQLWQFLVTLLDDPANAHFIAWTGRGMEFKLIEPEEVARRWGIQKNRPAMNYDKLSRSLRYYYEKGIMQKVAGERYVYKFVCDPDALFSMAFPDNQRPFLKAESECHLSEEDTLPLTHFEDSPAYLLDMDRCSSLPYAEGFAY
# ELF1, sequence (P32519 whole entry): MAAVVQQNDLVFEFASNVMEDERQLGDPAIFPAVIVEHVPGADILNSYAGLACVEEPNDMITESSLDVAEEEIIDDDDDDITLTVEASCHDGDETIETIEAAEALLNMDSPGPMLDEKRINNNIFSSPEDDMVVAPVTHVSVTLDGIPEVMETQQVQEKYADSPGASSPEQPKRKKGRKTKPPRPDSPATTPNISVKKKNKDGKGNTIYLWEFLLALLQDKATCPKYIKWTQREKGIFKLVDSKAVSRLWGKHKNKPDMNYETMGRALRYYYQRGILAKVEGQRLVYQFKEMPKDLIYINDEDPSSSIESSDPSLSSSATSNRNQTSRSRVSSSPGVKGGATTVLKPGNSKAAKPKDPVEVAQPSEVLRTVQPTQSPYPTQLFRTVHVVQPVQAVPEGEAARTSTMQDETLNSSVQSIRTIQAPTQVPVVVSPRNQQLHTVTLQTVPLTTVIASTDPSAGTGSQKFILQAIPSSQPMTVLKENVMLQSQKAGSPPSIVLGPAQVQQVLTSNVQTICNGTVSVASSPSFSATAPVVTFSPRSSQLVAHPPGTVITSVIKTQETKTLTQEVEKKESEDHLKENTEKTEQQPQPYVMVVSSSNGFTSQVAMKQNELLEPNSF
# ETV1, sequence (P50549 whole entry): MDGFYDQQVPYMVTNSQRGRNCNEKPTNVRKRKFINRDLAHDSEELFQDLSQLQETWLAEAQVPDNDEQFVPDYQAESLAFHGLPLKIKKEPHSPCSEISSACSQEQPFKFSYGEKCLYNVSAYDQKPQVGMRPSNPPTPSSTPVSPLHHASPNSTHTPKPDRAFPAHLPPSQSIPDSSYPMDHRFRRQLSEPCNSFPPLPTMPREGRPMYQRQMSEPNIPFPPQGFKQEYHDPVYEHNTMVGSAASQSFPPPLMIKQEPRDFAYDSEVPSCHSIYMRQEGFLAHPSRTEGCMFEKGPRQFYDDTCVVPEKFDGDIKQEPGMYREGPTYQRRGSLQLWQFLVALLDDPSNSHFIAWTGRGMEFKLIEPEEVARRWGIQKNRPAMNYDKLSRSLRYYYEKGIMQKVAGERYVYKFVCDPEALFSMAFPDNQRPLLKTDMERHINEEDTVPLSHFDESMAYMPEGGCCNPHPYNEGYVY
# SPIB, sequence (Q01892 whole entry): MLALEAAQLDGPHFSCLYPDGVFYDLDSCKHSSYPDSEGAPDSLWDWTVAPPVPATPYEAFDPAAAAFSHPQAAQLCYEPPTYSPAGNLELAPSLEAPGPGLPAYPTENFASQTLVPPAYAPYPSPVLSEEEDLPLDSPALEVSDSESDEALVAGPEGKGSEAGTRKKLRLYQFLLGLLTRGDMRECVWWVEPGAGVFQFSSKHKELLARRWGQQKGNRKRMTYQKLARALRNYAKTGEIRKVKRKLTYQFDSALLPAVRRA
# ELF4, sequence (Q99607 whole entry): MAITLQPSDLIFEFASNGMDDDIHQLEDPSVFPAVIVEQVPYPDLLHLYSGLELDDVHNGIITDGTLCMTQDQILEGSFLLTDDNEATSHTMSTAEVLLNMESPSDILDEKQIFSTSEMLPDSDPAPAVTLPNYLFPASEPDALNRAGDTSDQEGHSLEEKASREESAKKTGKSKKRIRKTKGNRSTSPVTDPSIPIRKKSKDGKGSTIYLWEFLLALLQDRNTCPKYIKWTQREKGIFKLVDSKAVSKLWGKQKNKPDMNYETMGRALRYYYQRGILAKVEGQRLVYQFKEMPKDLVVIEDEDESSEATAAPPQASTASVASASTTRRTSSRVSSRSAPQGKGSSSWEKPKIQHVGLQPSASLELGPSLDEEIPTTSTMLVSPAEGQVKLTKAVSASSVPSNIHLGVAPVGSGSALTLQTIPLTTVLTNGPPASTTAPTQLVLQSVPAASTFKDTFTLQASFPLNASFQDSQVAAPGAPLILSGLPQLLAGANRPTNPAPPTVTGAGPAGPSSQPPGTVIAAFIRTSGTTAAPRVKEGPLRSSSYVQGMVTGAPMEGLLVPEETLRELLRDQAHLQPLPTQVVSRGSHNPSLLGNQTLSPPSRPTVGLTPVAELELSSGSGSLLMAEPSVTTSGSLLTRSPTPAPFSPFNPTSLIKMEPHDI
sequence,measurement,setting,value
GAGCTT,binding signal,GABPA,"1.08 fold enrichment (6-mer frequency, TF over GST control)"
same,binding signal,ETV5,"1.04 fold enrichment (6-mer frequency, TF over GST control)"
same,binding signal,ELF3,"1.04 fold enrichment (6-mer frequency, TF over GST control)"
same,binding signal,ETV3,"1.03 fold enrichment (6-mer frequency, TF over GST control)"
CGAAGG,binding signal,GABPA,"1 fold enrichment (6-mer frequency, TF over GST control)"
same,binding signal,EHF,"1.03 fold enrichment (6-mer frequency, TF over GST control)"
same,binding signal,ETV5,"1.05 fold enrichment (6-mer frequency, TF over GST control)"
same,binding signal,ELK4,"1.06 fold enrichment (6-mer frequency, TF over GST control)"
TGAAAT,binding signal,GABPA,"1.03 fold enrichment (6-mer frequency, TF over GST control)"
same,binding signal,ERG,"1.02 fold enrichment (6-mer frequency, TF over GST control)"
same,binding signal,ELF1,"1 fold enrichment (6-mer frequency, TF over GST control)"
same,binding signal,EHF,"1.01 fold enrichment (6-mer frequency, TF over GST control)"
same,binding signal,SPIB,"1.01 fold enrichment (6-mer frequency, TF over GST control)"
same,binding signal,ETV5,"1.07 fold enrichment (6-mer frequency, TF over GST control)"
same,binding signal,ELK4,"1.04 fold enrichment (6-mer frequency, TF over GST control)"
same,binding signal,ETV2,"1.04 fold enrichment (6-mer frequency, TF over GST control)"
same,binding signal,ELF3,"1.09 fold enrichment (6-mer frequency, TF over GST control)"
same,binding signal,ETV1,"1.08 fold enrichment (6-mer frequency, TF over GST control)"
same,binding signal,ERF,"1.01 fold enrichment (6-mer frequency, TF over GST control)"
same,binding signal,ETV3L,"1.04 fold enrichment (6-mer frequency, TF over GST control)"
same,binding signal,ETV3,"1.03 fold enrichment (6-mer frequency, TF over GST control)"
TAGCGT,binding signal,ELK1,"1 fold enrichment (6-mer frequency, TF over GST control)"
same,binding signal,ELF1,"1.02 fold enrichment (6-mer frequency, TF over GST control)"
same,binding signal,EHF,"1 fold enrichment (6-mer frequency, TF over GST control)"
same,binding signal,ETV5,"1.03 fold enrichment (6-mer frequency, TF over GST control)"
same,binding signal,ELF4,"1.02 fold enrichment (6-mer frequency, TF over GST control)"
same,binding signal,ELK4,"1.07 fold enrichment (6-mer frequency, TF over GST control)"
same,binding signal,ETV1,"1.03 fold enrichment (6-mer frequency, TF over GST control)"
same,binding signal,ETV7,"1 fold enrichment (6-mer frequency, TF over GST control)"
same,binding signal,ETV3,"1.04 fold enrichment (6-mer frequency, TF over GST control)"
